A short description of test [1]: ATG_M_61_CIS: Attagene CIS-FACTORIAL HepG2 Assay for M61 Transcription Factor (Internal Marker) (AID 2282937). To be noted: HepG2 Attagene CIS-FACTORIAL M61 internal marker reporter; actives raise or lower the signal. A digest of the protocol: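 Human liver HepG2, transient MRTU transfection (cis promoter elements), 24 h compound. Total RNA → oligo(dT) RT → PCR → FAM label → HpaI → CE. Internal background marker; bidirectional fitting, DMSO = baseline.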

Test [2] can be described thus: ATG_EGR_CIS: Attagene CIS-FACTORIAL HepG2 Assay for human Early Growth Response 1 (EGR1) (AID 2282938). To be noted: HepG2 Attagene CIS-FACTORIAL EGR reporter mRNA; actives raise or lower the signal. In a few lines:
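Transient transfection of human HepG2 with multiple cis-regulated reporter units, chemical exposure 24 h, total RNA isolated. Reverse transcription, PCR, fluorescent labelling and capillary electrophoresis quantify reporter transcripts; activity fitted bidirectionally against DMSO.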

A short description of test [3]: ATG_M_19_CIS: Attagene CIS-FACTORIAL HepG2 Assay for M19 Transcription Factor (Internal Marker) (AID 2282939). To be noted: HepG2 Attagene CIS-FACTORIAL M19 internal marker reporter; actives raise or lower the signal. In a few lines: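 Following a 24 h exposure, RNA from transfected HepG2 cells was reverse-transcribed, PCR-amplified with reporter-specific primers, end-labelled with 6-FAM and HpaI-digested before capillary separation. Values represent gain or loss versus DMSO.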

The nature of test [4]: ATG_Ets_CIS: Attagene CIS-FACTORIAL HepG2 Assay for human Erythroblast Transformation Specific (ETS) (AID 2282941). To be noted: HepG2 ETS cis-reporter transcription, actives raise or lower the signal. A digest of the protocol:
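HepG2 cells transfected with multiple cis-regulated reporter units measuring endogenous ETS-driven transcription, 24 h after dosing. Reporter mRNA quantified by RT-PCR with capillary electrophoresis; bidirectional fit relative to DMSO.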

The target in test [5] is Hepatocyte nuclear factor 3-beta (Homo sapiens) (UniProt Q9Y261). Put plainly: ATG_FoxA2_CIS: Attagene CIS-FACTORIAL HepG2 Assay for human Forkhead box A2 (FOXA2) (AID 2282942). To be noted: HepG2 cis-reporter transcription factor activity, 24 h; actives raise or lower the signal. A digest of the protocol: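 Transient MRTU transfection of HepG2 liver cells; 24 h treatment; total RNA → oligo(dT) RT → PCR → FAM primer extension → HpaI cut → CE. Bidirectional fit vs DMSO.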
Sequence of Hepatocyte nuclear factor 3-beta (Homo sapiens) (Q9Y261 whole entry, looked up): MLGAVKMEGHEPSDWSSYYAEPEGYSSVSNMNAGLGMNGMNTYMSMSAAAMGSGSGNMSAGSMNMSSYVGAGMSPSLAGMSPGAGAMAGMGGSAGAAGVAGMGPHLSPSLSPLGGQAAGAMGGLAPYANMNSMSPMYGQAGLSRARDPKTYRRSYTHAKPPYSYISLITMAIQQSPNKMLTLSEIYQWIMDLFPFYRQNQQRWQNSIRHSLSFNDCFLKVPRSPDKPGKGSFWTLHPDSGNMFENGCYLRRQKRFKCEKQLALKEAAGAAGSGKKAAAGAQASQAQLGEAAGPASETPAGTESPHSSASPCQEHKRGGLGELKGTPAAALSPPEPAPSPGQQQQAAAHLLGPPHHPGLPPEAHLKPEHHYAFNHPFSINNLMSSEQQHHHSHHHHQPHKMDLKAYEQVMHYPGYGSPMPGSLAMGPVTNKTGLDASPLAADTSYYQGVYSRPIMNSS

Test [6] can be described thus: ATG_FoxO_CIS: Attagene CIS-FACTORIAL HepG2 Assay for human Forkhead box O (FoxO) (AID 2282943). To be noted: HepG2 Attagene cis-reporter, FoxO element, mRNA; actives raise or lower the signal. In a few lines: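 HepG2, transient MRTU transfection (cis element, endogenous TFs). Dose 24 h. TriZol RNA → oligo(dT) RT → PCR → 6-FAM primer extension → HpaI cut → CE. Gain/loss vs DMSO.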

Test [7] is described as follows: ATG_GATA_CIS: Attagene CIS-FACTORIAL HepG2 Assay for human GATA Binding Protein (AID 2282944). To be noted: HepG2 GATA cis-element reporter, Attagene multiplex mRNA; actives raise or lower the signal. A digest of the protocol:
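DMSO serves as negative control and baseline for bidirectional fitting of reporter mRNA changes. HepG2 cells bearing transiently transfected cis-promoter reporters were exposed 24 h; transcripts detected via RT-PCR and capillary electrophoresis.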

A short description of test [8]: ATG_GLI_CIS: Attagene CIS-FACTORIAL HepG2 Assay for human Zinc Finger Protein GLI1 (AID 2282945). Particulars: HepG2, Attagene cis-factorial reporter mRNA, GLI element; actives raise or lower the signal. In a few lines: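 Bidirectional curve fits relative to DMSO, using reporter mRNA levels from RT-PCR plus capillary electrophoresis. Cells were HepG2 transiently carrying cis-regulated reporter constructs, harvested 24 h after dosing.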

Test [9] can be described thus: ATG_ISRE_CIS: Attagene CIS-FACTORIAL HepG2 Assay for human Interferon Regulatory Factor 1 (IRF1) binding to an Interferon-Stimulated Response Element (ISRE) (AID 2282948). To be noted: HepG2 ISRE cis-reporter (Attagene), mRNA transcription readout; actives raise or lower the signal. In a few lines: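 Transiently transfected HepG2 cells carrying cis-element reporter units, dosed 24 hours. Reporter mRNA quantified by RT-PCR, fluorescent primer extension, HpaI digestion and capillary electrophoresis. Bidirectional fitting relative to DMSO.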

The nature of test [10]: ATG_M_32_CIS: Attagene CIS-FACTORIAL HepG2 Assay for M32 Transcription Factor (Internal Marker) (AID 2282949).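 Note: background control marker of the multiplexed CIS panel rather than a real target.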 Particulars: HepG2 Attagene cis-factorial M32 reporter, mRNA; actives raise or lower the signal. In a few lines:
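HepG2 cells transiently transfected with multiplexed cis-regulated reporter units, dosed 24 h. Reporter mRNA quantified by RT-PCR, 6-FAM labelling, HpaI digestion and capillary electrophoresis; bidirectional fit vs DMSO.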

Test [11] in a line: ATG_M_06_CIS: Attagene CIS-FACTORIAL HepG2 Assay for M06 Transcription Factor (Internal Marker) (AID 2282950). To be noted: HepG2 Attagene CIS-FACTORIAL M06 internal marker reporter; actives raise or lower the signal. A digest of the protocol:
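Fluorescence-labelled RT-PCR products from cis-promoter reporter units, cut with HpaI and resolved by capillary electrophoresis, give the signal. Cells are human HepG2, dosed for 24 h. Serves as background control, fitted relative to DMSO.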

Test [12] deals with Hepatocyte nuclear factor 6 (Homo sapiens) (UniProt Q9UBC0). Put plainly: ATG_HNF6_CIS: Attagene CIS-FACTORIAL HepG2 Assay for human Hepatocyte Nuclear Factor 6 (HNF6) (AID 2282952). To be noted: HepG2 Attagene cis-factorial HNF6 reporter transcription; actives raise or lower the signal. A digest of the protocol:
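HepG2 cells transiently transfected with cis-element-driven multiplexed reporter units measuring endogenous transcription factor activity. After 24 h exposure, reporter mRNA quantified by RT-PCR, FAM-labelled fragments and capillary electrophoresis; bidirectional fitting versus DMSO.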

Test [13] has as its target Heat shock factor protein 1 (Homo sapiens) (UniProt Q00613). As to the kind of experiment: ATG_HSE_CIS: Attagene CIS-FACTORIAL HepG2 Assay for human Heat Shock Transcription Factor 1 (HSE) (AID 2282953). Particulars: HepG2 HSE cis-reporter, Attagene RNA transcription; actives raise or lower the signal. In a few lines:
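After a 24 h incubation with test chemical, transfected HepG2 cells were harvested for RNA; reporter transcripts were measured by RT-PCR and capillary electrophoresis. Values reflect gain or loss of signal relative to DMSO.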

The nature of test [14]: ATG_MRE_CIS: Attagene CIS-FACTORIAL HepG2 Assay for human Metal Responsive Element (MRE) (AID 2282954). To be noted: HepG2 MRE cis-reporter transcription, Attagene multiplex; actives raise or lower the signal. A digest of the protocol: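 Transient MRTU transfection of HepG2 (FuGene 6); 24 h dosing; total RNA → oligo(dT) RT, PCR, 6-FAM primer extension, HpaI cut, CE. Bidirectional fit vs DMSO.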

The nature of test [15]: ATG_E_Box_CIS: Attagene CIS-FACTORIAL HepG2 Assay for human Enhancer Box (E-box) (AID 2282936). Particulars: HepG2 E-box cis-reporter transcription, actives raise or lower the signal. A digest of the protocol: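 Cells: HepG2 (human liver), transient MRTU transfection. Exposure 24 h. RNA → oligo(dT) RT → PCR → 6-FAM label → HpaI → CE. Activity fitted both directions relative to DMSO.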

Test [16] addresses Bile acid receptor (Homo sapiens) (UniProt Q96RI1). Put plainly: ATG_IR1_CIS: Attagene CIS-FACTORIAL HepG2 Assay for human Nuclear Receptor Subfamily 1 Group H Member 4 (NR1H4), IR1 submotif (AID 2282946). Particulars: IR1 reporter transcription, actives raise or lower the signal. A digest of the protocol:
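Cells (human HepG2) carry transiently transfected cis-promoter reporter transcription units. Compounds are incubated 24 h, total RNA is reverse-transcribed and amplified, and labelled fragments are resolved by capillary electrophoresis. Curves use DMSO as baseline.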

The nature of test [17]: ATG_GRE_CIS: Attagene CIS-FACTORIAL HepG2 Assay for human Glucocorticoid Response Elements (GRE) (AID 2282947). To be noted: HepG2 GRE cis-reporter, Attagene multiplex mRNA; actives raise or lower the signal. A digest of the protocol: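 Transient MRTU transfection of human HepG2 liver cells; cis-regulated reporters report endogenous factors. 24 h dosing → RNA isolation → RT-PCR → 6-FAM primer extension → HpaI cut → CE fragment analysis. Bidirectional fit, DMSO negative control.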

The target of test [18] is Hypoxia-inducible factor 1-alpha (Homo sapiens) (UniProt Q16665). As to the kind of experiment: ATG_HIF1a_CIS: Attagene CIS-FACTORIAL HepG2 Assay for human Hypoxia Inducible Factor 1 (HIF1A) (AID 2282951). Particulars: HepG2 Attagene cis-factorial HIF1a reporter transcription; actives raise or lower the signal. In a few lines: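 Transient MRTU transfection of human HepG2 liver cells, 24 h compound treatment, then total RNA isolation, oligo(dT) reverse transcription, PCR amplification, fluorescent labelling and capillary electrophoresis of reporter fragments. Gain or loss relative to DMSO.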
Sequence of Hypoxia-inducible factor 1-alpha (Homo sapiens) (Q16665 whole entry, looked up, the tested form may be a part): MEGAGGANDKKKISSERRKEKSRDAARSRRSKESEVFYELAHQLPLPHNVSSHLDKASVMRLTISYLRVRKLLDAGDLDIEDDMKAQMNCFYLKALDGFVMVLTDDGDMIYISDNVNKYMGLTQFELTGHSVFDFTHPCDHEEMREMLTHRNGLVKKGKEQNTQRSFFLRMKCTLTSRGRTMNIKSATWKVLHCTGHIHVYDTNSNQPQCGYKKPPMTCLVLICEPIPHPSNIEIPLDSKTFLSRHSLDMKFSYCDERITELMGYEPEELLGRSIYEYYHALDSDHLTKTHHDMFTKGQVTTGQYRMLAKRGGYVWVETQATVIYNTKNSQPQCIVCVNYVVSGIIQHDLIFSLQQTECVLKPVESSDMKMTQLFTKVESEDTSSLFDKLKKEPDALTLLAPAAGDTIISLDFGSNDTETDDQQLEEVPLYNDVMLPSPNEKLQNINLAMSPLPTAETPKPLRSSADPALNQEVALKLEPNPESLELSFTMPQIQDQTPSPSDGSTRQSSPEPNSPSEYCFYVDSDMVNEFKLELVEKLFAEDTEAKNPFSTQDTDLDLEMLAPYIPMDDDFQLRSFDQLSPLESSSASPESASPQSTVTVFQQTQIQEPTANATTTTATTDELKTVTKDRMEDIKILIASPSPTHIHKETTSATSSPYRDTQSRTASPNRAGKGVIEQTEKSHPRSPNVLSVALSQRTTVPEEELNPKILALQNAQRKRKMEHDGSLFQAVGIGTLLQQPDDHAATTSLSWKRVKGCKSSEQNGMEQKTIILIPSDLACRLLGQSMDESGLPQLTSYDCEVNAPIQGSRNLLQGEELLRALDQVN

In test [19] the target is Paired box protein Pax-6 (Homo sapiens) (UniProt P26367). As to the kind of experiment: ATG_Pax6_CIS: Attagene CIS-FACTORIAL HepG2 Assay for human Paired Box 6 (PAX6) (AID 2282956). To be noted: HepG2 CIS-FACTORIAL PAX6 reporter transcription, RNA readout; actives raise or lower the signal. In a few lines:
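HepG2 cells transiently transfected with cis-promoter-driven multiplexed reporter units sensing endogenous transcription factor activity; 24 h chemical exposure. Reporter mRNA quantified by RT-PCR, 6-FAM labelling, HpaI digestion and capillary electrophoresis; bidirectional fit versus DMSO baseline.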

Test [20] in a line: ATG_PBREM_CIS: Attagene CIS-FACTORIAL HepG2 Assay for human Phenobarbital-responsive Enhancer Module (PBREM) (AID 2282955). To be noted: HepG2 PBREM cis-reporter, Attagene multiplexed transcription; actives raise or lower the signal. A digest of the protocol: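 Endogenous transcription factors in human liver HepG2 cells drive a PBREM cis-element reporter, whose transcript level after 24 h treatment is quantified by RT-PCR with capillary electrophoresis; activity fitted in both directions against DMSO.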

“And” between values parts separate entries of the source, which are not always exact repeats. Equal entries are not always repeated. Where a structure was tested more than once in an assay, its records may differ in their call. The source made the active and inactive calls. Rule for the calls: active = hit-call score of the fitted dose curve at least 0.9, where 1 is the maximum; inactive = score below 0.9.

This passage reports outcome and AC50 results from PubChem BioAssay (EPA / NIEHS).

Sequence of Heat shock factor protein 1 (Homo sapiens) (Q00613 whole entry, looked up): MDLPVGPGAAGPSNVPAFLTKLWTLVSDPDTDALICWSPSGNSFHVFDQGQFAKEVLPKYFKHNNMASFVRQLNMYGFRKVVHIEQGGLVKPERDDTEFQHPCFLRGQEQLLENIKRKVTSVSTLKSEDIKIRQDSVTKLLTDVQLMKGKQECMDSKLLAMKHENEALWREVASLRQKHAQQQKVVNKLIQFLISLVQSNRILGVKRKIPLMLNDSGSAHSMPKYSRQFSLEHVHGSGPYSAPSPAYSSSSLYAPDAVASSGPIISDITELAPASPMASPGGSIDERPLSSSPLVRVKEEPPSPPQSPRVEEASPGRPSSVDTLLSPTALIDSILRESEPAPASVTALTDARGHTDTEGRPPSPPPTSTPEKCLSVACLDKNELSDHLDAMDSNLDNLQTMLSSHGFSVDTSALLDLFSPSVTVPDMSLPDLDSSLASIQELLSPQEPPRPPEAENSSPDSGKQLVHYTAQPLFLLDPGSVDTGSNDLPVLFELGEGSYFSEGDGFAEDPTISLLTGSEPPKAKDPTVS
Sequence of Hepatocyte nuclear factor 6 (Homo sapiens) (Q9UBC0 whole entry, looked up, the tested form may be a part): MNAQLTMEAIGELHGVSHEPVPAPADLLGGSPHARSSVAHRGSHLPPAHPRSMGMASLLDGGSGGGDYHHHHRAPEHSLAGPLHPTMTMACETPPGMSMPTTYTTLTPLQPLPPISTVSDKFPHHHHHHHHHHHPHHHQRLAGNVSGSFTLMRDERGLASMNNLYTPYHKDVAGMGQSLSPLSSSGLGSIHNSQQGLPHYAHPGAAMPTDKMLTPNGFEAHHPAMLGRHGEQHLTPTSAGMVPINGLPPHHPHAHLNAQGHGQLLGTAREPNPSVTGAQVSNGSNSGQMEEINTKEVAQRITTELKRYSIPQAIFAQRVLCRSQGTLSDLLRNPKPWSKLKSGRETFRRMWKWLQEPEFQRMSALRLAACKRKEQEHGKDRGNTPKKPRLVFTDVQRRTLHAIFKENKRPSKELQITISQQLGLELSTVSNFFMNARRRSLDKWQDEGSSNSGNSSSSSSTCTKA
Sequence of Bile acid receptor (Homo sapiens) (Q96RI1 whole entry, looked up, the tested form may be a part): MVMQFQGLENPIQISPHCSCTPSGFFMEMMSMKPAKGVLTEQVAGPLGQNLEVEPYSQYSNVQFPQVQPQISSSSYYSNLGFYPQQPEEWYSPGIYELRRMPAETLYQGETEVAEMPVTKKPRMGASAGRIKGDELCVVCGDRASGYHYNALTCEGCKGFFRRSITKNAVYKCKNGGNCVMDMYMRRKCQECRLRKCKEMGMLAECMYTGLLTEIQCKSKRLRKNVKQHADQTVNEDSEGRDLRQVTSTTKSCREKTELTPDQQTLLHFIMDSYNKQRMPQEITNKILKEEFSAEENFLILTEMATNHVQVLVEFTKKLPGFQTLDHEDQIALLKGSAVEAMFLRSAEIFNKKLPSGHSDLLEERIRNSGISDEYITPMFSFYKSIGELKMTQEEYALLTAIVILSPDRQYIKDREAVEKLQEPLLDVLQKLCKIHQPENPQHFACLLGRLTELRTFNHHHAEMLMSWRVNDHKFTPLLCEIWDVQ
Sequence of Paired box protein Pax-6 (Homo sapiens) (P26367 whole entry, looked up): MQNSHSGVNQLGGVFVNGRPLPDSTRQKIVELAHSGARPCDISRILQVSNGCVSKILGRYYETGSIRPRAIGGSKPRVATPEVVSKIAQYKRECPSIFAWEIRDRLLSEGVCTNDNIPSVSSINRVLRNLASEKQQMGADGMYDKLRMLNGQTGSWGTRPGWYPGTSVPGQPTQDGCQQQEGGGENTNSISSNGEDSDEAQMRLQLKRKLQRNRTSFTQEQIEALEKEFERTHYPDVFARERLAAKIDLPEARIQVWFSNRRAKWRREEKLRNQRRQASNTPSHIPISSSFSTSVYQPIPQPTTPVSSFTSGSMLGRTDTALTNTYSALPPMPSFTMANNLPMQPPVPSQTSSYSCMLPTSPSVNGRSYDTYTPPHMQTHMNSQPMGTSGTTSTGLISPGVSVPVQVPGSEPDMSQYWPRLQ

Regarding `CC(=O)[C@H]1CC[C@H]2[C@@H]3CCC4=CC(=O)CC[C@]4(C)[C@H]3CC[C@]12C`, the molecule was called inactive in [1], in test [2], in [3], in [4], in [5] and in [6]. Moreover, the molecule was classed as inactive in [7], in [8], in test [9], in [10], in test [11] and in test [12]. For the same molecule, the call in test [13] and in test [14] was inactive. Also, the half-maximal activity concentration (AC50) (usually the midpoint of the concentration-response curve, whichever way the signal moves) is 22.6 µM (active) and 50.7 µM (active) and 26.7 µM (active) in test [2]; 154 µM (active) in test [6]; 152 µM (active) in test [7]; 46.4 µM (active) in test [9]; 182 µM (active) in test [12]; 60 µM (active) and 149 µM (active) in test [13]. The AC50 in test [14] was 33.4 µM (active) and 38.9 µM (active) and 117 µM (active).
As for `C#CCOC(=O)[C@@H](C)Oc1ccc(Oc2ncc(Cl)cc2F)cc1`, the outcome in test [15], in test [1], in test [2], in test [3], in test [4] and in test [5] was inactive. Moreover, the molecule was classed as inactive in test [6], in test [7], in [8], in test [16], in [17] and in test [9]. Moreover, the molecule was classed as inactive in test [10], in test [11], in test [18], in [12], in [14] and in [19].
In the case of `COCCO`, the outcome in test [15], in test [1], in test [2], in test [3], in test [4] and in test [5] was inactive. Moreover, the call in test [6], in test [7], in test [8], in test [17], in test [9] and in test [10] was inactive. Further, the result in test [11], in [18], in [12] and in test [14] was inactive.
Consider `O=C(Nc1ccc([N+](=O)[O-])cc1Cl)c1cc(Cl)ccc1O`, for which the result in [15], in test [1], in [3], in test [4], in [5] and in [6] was inactive. For the same molecule, the molecule was called inactive in [7], in test [8], in [16], in [17], in test [9] and in test [10]. Further, the molecule was classed as inactive in test [11], in test [12] and in [13]. For the same molecule, the AC50 in test [2] was 894 nM (active); in test [14], 947 nM (active); in test [20], 0.7 µM (active).
